Structures are written as SMILES. Records with an inconclusive call do not appear. Unmarked numbers belong to inactive results. Calls of active or inactive are those of the source. Calls come from the whole dose curve; as a rule, active = well fitted cell-killing curve with a large enough effect; inconclusive = small, poorly fitted or top-dose-only effect, or effect the other way; inactive = flat fitted curve, though single readings scatter.

Common to all, as to assay: Primary qHTS to identify gynecologic anti-cancer compounds using libraries of approved drugs and bioactive compounds (AID 1345084); note: nearly all actives have a fitted effect of over 55% in size
For one test, the system named is C33A. As to conditions: Gynecologic cancer cell panel viability, ATPlite luminescence, 48 h; series mostly up to 57.5 µM. Put shortly: (§1)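 Cytotoxicity screen measuring ATP content by luciferase luminescence. Each compound is applied at five concentrations for 48 h at 37 C with 5% CO2.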
A further test concerns CAOV3. As to conditions: Gynecologic cancer cell panel viability, ATPlite luminescence, 48 h; series mostly up to 57.5 µM. Put shortly: as §1
In another test the test system is CASKI. To be noted: Gynecologic cancer cell panel viability, ATPlite luminescence, 48 h; series mostly up to 57.5 µM. The method, boiled down:
as §1

Another test concerns Es-2. To be noted: Gynecologic cancer cell panel viability, ATPlite luminescence, 48 h; series mostly up to 57.5 µM. Put shortly: as §1
In another test the test system is HeLa. To be noted: Gynecologic cancer cell panel viability, ATPlite luminescence, 48 h; series mostly up to 57.5 µM. Put shortly:
as §1

The next test has as its system Hek293T. To be noted: Gynecologic cancer cell panel viability, ATPlite luminescence, 48 h, control line for the selectivity index; series mostly up to 57.5 µM. Put shortly: as §1
The subject of a further test is JEG-3. As to conditions: Gynecologic cancer cell panel viability, ATPlite luminescence, 48 h; series mostly up to 57.5 µM. Put shortly:
as §1

A further test relates to OV90. To be noted: Gynecologic cancer cell panel viability, ATPlite luminescence, 48 h; series mostly up to 57.5 µM. Put shortly: as §1
Another test relates to PA-1. To be noted: Gynecologic cancer cell panel viability, ATPlite luminescence, 48 h; series mostly up to 57.5 µM. Put shortly:
as §1

A further test deals with SKOV3. As to conditions: Gynecologic cancer cell panel viability, ATPlite luminescence, 48 h; series mostly up to 57.5 µM. Put shortly:
as §1

The next test relates to Tov-21-G. As to conditions: Gynecologic cancer cell panel viability, ATPlite luminescence, 48 h; series mostly up to 57.5 µM. Put shortly: as §1
The test system of a further test is Tov112D. As to conditions: Gynecologic cancer cell panel viability, ATPlite luminescence, 48 h; series mostly up to 57.5 µM. Put shortly:
as §1
Potency is the fitted concentration of half-maximal effect.

As to `COc1ccc([C@H]2Cc3cccc(O)c3C(=O)O2)cc1OC`, the Potency result in the test on C33A, in the test with CAOV3, in the test on CASKI, in the test on Es-2, in the test with HeLa and in the test with Hek293T was “inactive” throughout. Also, the Potency result in the test with JEG-3, in the test on OV90, with PA-1, with SKOV3, with Tov-21-G and with Tov112D was “inactive” in each case.

Take `C=C1C(=O)O[C@@H]2[C@H]1CCC(C)=C(CCC(=O)O)[C@@]2(C)O`: the Potency result in the test on C33A, in the test on CAOV3, in the test on CASKI, in the test with Es-2, in the test on HeLa and in the test with Hek293T was “inactive” throughout. In addition, the Potency entry in the test on JEG-3, with OV90, in the test with PA-1, with SKOV3, with Tov-21-G and in the test on Tov112D was “inactive” each time.

With `COc1ccc(Sc2ccc(NC(=O)c3ccccc3Cl)cc2C#N)cc1`, the Potency result with C33A, in the test with CAOV3, with CASKI, with Es-2, with HeLa and in the test with Hek293T was “inactive” in each case. In addition, the Potency entry in the test on JEG-3, in the test on OV90, with PA-1, in the test with SKOV3, in the test on Tov-21-G and with Tov112D was “inactive” each time.

With `C=C(C)C(=O)O[C@H]1/C(C=O)=C\CC/C(CO)=C/[C@H]2OC(=O)C(=C)[C@@H]2[C@@H]1OC`, the Potency entry with C33A, in the test with CAOV3, in the test on CASKI, with Es-2, in the test with HeLa and in the test with Hek293T was “inactive” throughout. Also, the Potency result in the test with JEG-3, in the test with OV90, in the test on PA-1, with SKOV3, in the test on Tov-21-G and with Tov112D was “inactive” in each case.

As to `O=C(Nc1ccc2[nH]c(=O)oc2c1)C(=O)N1CCC(Cc2ccc(F)cc2)CC1`, the Potency result with C33A, in the test with CAOV3, with CASKI, in the test with Es-2, in the test on HeLa and in the test on Hek293T was “inactive” throughout. The Potency result in the test on JEG-3, in the test with OV90, with PA-1, in the test with SKOV3, in the test on Tov-21-G and in the test with Tov112D was “inactive” in each case.

In the case of `Cc1cccc(N2CCN(C(=O)c3cc(S(=O)(=O)N(C)C)ccc3N3CCCC3)CC2)c1C`, the Potency result in the test with C33A, in the test with CAOV3, in the test with CASKI, in the test with Es-2, in the test on HeLa and with Hek293T was “inactive” each time. The Potency result with JEG-3, in the test on OV90, with PA-1, with SKOV3, in the test with Tov-21-G and in the test with Tov112D was “inactive” each time.

Consider `C=C1CC[C@@H]2[C@](C)(CO)[C@H](O)CC[C@@]2(C)[C@@H]1/C=C/C1=CCOC1=O`, for which the Potency result with C33A, with CAOV3, in the test on CASKI, in the test with Es-2, in the test on HeLa and in the test with Hek293T was “inactive” each time. Moreover, the Potency result in the test with JEG-3, with OV90, in the test on PA-1, in the test on SKOV3, with Tov-21-G and in the test on Tov112D was “inactive” in each case.

On to `COc1ccc(NC(=O)c2ccc(C(=N)N(C)C)cc2)c(C(=O)Nc2ccc(Cl)cn2)c1`, for which the Potency result in the test on C33A, with CAOV3, in the test with CASKI, in the test with Es-2, in the test with HeLa and in the test with Hek293T was “inactive” each time. Also, the Potency entry in the test on JEG-3, in the test on OV90, with PA-1, in the test with SKOV3, with Tov-21-G and in the test with Tov112D was “inactive” each time.

For the compound `CC(C)(CNC(=O)c1cccc(-c2noc(C(F)(F)F)n2)c1)c1coc(-c2ccccc2)n1`, the Potency entry in the test with C33A, with CAOV3, in the test with CASKI, in the test on Es-2, in the test with HeLa and in the test on Hek293T was “inactive” in each case. Also, the Potency entry in the test with JEG-3, in the test with OV90, in the test on PA-1, with SKOV3, with Tov-21-G and with Tov112D was “inactive” throughout.

Take `CC(C)(CO)c1cc2cc(NC(=O)C3(c4ccc5c(c4)OC(F)(F)O5)CC3)c(F)cc2n1CC(O)CO` (stereo unspecified): the Potency entry with C33A, in the test on CAOV3, in the test on CASKI, with Es-2, with HeLa and with Hek293T was “inactive” each time. Moreover, the Potency result with JEG-3, with OV90, with PA-1, in the test with SKOV3, in the test with Tov-21-G and with Tov112D was “inactive” each time.

With `COc1ccc2cc(-c3cc(-c4cc(Cl)cc(Cl)c4)nn3C(C)c3ccc(C(=O)NCCC(=O)O)cc3)ccc2c1` (stereo unspecified), the Potency result in the test on C33A, in the test on CAOV3, with CASKI, in the test with Es-2, in the test on HeLa and in the test with Hek293T was “inactive” throughout. The Potency result in the test on JEG-3, in the test on OV90, with PA-1, in the test with SKOV3, in the test with Tov-21-G and in the test on Tov112D was “inactive” in each case.

As for `CCNC(=O)N1CCCN(c2ccc(C(=O)NCCc3ccc(Cl)cc3Cl)cc2NC(=O)c2cccc(Cl)c2)CC1`, the Potency entry in the test with C33A, in the test with CAOV3, in the test with CASKI, in the test on Es-2, in the test on HeLa and in the test with Hek293T was “inactive” each time. Moreover, the Potency entry in the test with JEG-3, in the test on OV90, with PA-1, in the test on Tov-21-G and with Tov112D was “inactive” throughout. Also, the Potency with SKOV3 was 1000 nM (active).

In the case of `CCCC(CCC)C(=O)NCc1ccc2c(cnn2-c2ccccc2OC)c1`, the Potency entry in the test on C33A, in the test on CAOV3, with CASKI, with Es-2, in the test with HeLa and with Hek293T was “inactive” throughout. In addition, the Potency entry with JEG-3, in the test with OV90, in the test with PA-1, with SKOV3, in the test on Tov-21-G and in the test on Tov112D was “inactive” in each case.

Source of the values: PubChem BioAssay (NCATS).
